Source: PubChem BioAssay
MITF primary – blocks human microphthalmia-associated transcription factor | AID 1259374 | AlphaScreen MITF homodimerization, bead proximity signal | inhibition, % at 2.6 µM | actives 0.91% (n = 650,000); in the data active = inhibition above about 50%;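 note: 0% = vehicle wells with protein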
GPR151 ag – activates the human receptor GPR151; PathHunter beta-arrestin GPR151 cells, luminescence; activation, % at 11.2 µM; actives 1% (n = 650,000); Q8TDV0; in the data active = activation above about 4.9%;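 note: 0% = median of compound wells and 100% = cells with positive control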
TEAD-YAP block – TEAD-YAP interaction inhibition. HEK-TIYL cells, TEAD-Gal4/YAP UAS-luciferase luminescence. inhibition, % at 9.12 µM. actives 1.4% (n = 640,000); in the data active = inhibition above about 32%;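 note: 0% = median of test compound wells and 100% = reference inhibitor wells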
FBW7 act – activators of human E3 ligase FBW7; Q969H0; AlphaScreen FBW7–phospho-cyclin E peptide binding, activator screen; normalized activity (activation), % at 26.1 µM; actives 0.13% (n = 650,000); in the data active = normalized activity above about 1.9%;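 note: purified mutant Fbw7 with reduced substrate affinity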
GPR151 confirm – confirmation of human GPR151 activators; AID 1508609; activation, % at 11.2 µM; shares compounds with GPR151 ag; GPR151 PathHunter beta-arrestin cells, luminescence, 90 min; % of EA-reagent control over plate median; 6,700 tested, under 10 active;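 active = mean percent activation across replicates above the confirmation screen cutoff of 4.91%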
GPR119 counter – GPR119 activation, counter-screen for GPR151 activators | activation, % at 11.2 µM | actives 0.3% (n = 6,700) | shares compounds with GPR151 ag | AID 1508611 | GPR119 PathHunter beta-arrestin cells, luminescence, 90 min; 0 = compound-well median, 100 = enzyme-acceptor control;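 active = mean percent activation in the counterscreen above 29.09%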;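 note: counterscreen on off-target GPR119 to flag nonselective hits from the GPR151 activator screen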
Target sequence (Q8TDV5 whole entry, looked up): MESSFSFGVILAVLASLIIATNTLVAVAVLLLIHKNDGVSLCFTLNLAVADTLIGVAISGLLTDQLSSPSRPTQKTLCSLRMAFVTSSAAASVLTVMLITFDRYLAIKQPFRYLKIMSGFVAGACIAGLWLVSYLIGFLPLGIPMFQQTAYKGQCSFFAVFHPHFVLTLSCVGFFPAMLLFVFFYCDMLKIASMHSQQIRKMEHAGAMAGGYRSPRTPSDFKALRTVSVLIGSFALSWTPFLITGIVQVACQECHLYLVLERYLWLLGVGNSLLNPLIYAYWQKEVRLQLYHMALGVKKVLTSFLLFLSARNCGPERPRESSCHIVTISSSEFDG
Starred values were filed as active, the others as inactive; / = no result shown. Most compounds without a hit are left out; they make up all but 3.4% or so of the library.

SMILES	MITF primary	GPR151 ag	TEAD-YAP block	FBW7 act	GPR151 confirm	GPR119 counter
CC(=O)c1ccc(NC(=O)N2CCN(Cc3nc4ccccc4[nH]3)CC2)cc1	3.5	-1.0	-1.0	0.0	/	/
CCOc1cc2c3c(c1)C1(OCCO1)C(=O)N3C(C)(C)CC2C (centres undefined)	-4.3	5.9*	-7.4	0.0	-0.7	-2.2
COc1ccc(C(=O)NCc2ccccc2)cc1I	-3.0	-0.5	-5.8	0.1	/	/
CCN(CC)c1ccc(/C=N/NC(=O)c2cc(Cl)ccc2O)c(O)c1	0.5	-0.9	-5.0	-0.1	/	/
CSc1cccc(NC(=S)N(Cc2ccccc2)Cc2cccs2)c1	4.8	6.5*	-4.8	0.5	0.1	9.0
Cc1ccc(CNC(=O)COc2ccccc2C)cc1	-7.2	7.4*	5.7	-0.1	0.8	0.5
O=C(OCC(=O)C12CC3CC(CC(C3)C1)C2)C1COc2ccccc2O1 (centres undefined)	4.5	0.9	5.1	0.3	/	/
COc1cccc(-c2nc3ccc([N+](=O)[O-])cc3[nH]2)c1	10.7	-2.0	-54.1	-0.1	/	/
CCN(CC)C(=O)C1CCCN(c2cc(C(=O)NCCN(C(C)C)C(C)C)ccn2)C1 (centres undefined)	-2.4	6.2*	-3.8	-0.1	-0.6	-1.2
COc1ccc(-n2c(O)c(C=NCc3ccc(F)cc3)c(=O)[nH]c2=O)cc1	18.4	7.1*	5.1	0.1	-1.2	-5.4
Cc1cccc(C(C)C)c1NC(=O)CCS(=O)(=O)c1ccc2c(c1)SCC(=O)N2	4.5	5.5*	1.0	-0.2	0.4	5.6
CCOP(=O)(OCC)c1nc(-c2cccc([N+](=O)[O-])c2)oc1N1CCCCC1	3.3	10.9*	-5.3	-0.1	0.6	5.2
O=C(Cc1ccccc1)NCC(=O)OCc1ccccc1	-2.3	6.3*	7.0	0.0	0.1	-3.0
Cc1cc([N+](=O)[O-])ccc1NC(=S)NC(=O)COc1ccccc1	2.6	7.3*	7.4	0.0	0.5	12.4
CCOC(=O)C1C(=O)CC(C)(O)C(C(=O)OCC)C1c1cccnc1 (centres undefined)	-2.9	5.0*	-8.8	0.0	0.4	4.4
CC1(C2CCN(Cc3ccc(OCc4ccccc4)cc3)CC2)NC(=O)NC1=O (centres undefined)	-14.2	-0.7	-0.2	0.2	/	/
COCCCNC(=O)c1ccc(OC(C)=O)cc1	-2.5	0.1	3.7	0.0	/	/
CCN(CC)S(=O)(=O)c1ccc(OCc2ccccc2C#N)c([N+](=O)[O-])c1	-8.9	5.0*	7.4	-0.2	0.1	0.6
O=C1/C(=C\N2CCCC2)c2ccccc2C(=O)N1c1ccccc1	-5.4	5.0*	2.7	0.0	0.1	-2.3
Cc1cc(SCc2ccccc2Cl)nc(=O)[nH]1	-8.8	7.6*	-13.7	-0.1	-0.3	5.0
CCOC(=O)c1c(C)oc2ccc(NS(=O)(=O)c3ccc(Cl)cc3)cc12	2.9	0.4	10.7	0.0	/	/
Cc1ccc(C(=O)Nc2nc3ccc(S(C)(=O)=O)cc3s2)cc1	-10.0	0.5	-45.5	-0.3	/	/
COc1cc2c(cc1OC)CN(Cc1cc(OC)c3c(c1)OCO3)CC2	23.7	0.3	1.6	-0.2	/	/
O=C(Nc1ccc(O)cc1)c1cccc(N2C(=O)c3cccc([N+](=O)[O-])c3C2=O)c1	-7.6	-0.9	15.2	-0.1	/	/
O=C(Nc1ccc2[nH]ncc2c1)[C@H]1CCN(C(=O)[C@@H](O)CSc2ccc(Br)cc2)C1	0.7	5.7*	-4.1	0.2	-0.7	10.0
CCCOc1ccc(/C(O)=C2\C(=O)C(=O)N(CCN(C)C)C2c2ccc(OC)c(OC)c2)c(C)c1 (centres undefined)	-5.7	0.6	-6.8	-0.4	/	/
Cc1sc(NC(=O)/C=C/c2c(Cl)cccc2Cl)c(C(N)=O)c1C	3.1	-0.8	0.2	-0.1	/	/
CN(C)C(=O)NCCn1cnc2c1c(=O)n(C)c(=O)n2C	13.2	6.2*	3.3	0.4	-1.5	-2.0
O=C(NCc1ccco1)/C(=C/c1ccc(Cl)cc1)NC(=O)c1ccccc1	2.8	0.2	5.3	0.1	/	/
C=CCNC(=S)Nc1ccc(F)cc1[N+](=O)[O-]	-5.5	-0.6	-0.8	-0.3	/	/
